Assay outcomes deposited in PubChem by several laboratories.
Compounds with a hit are over-represented: about 1.3% of the library has one in this group of screens.
Keap1-Nrf2 PPI = disrupts human Keap1 binding to Nrf2 peptide | Keap1 Kelch-Nrf2 peptide fluorescence polarization, 1536-well | AID 504523 | inhibition, % at 9.4 µM | Q14145 | 0.15% of 340,000 active; in the data active = inhibition above about 12%;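 also: human Keap1 Kelch domain with fluorescein labeled Nrf2 9mer peptide probe; 0% = neutral control wells and 100% = peptide positive control; higher means more block of Keap1 binding to Nrf2 peptide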
eLon inh = inhibits E. coli Lon protease; P0A9M0; inhibition, % at 7.94 µM; purified E. coli Lon protease, fluorescence polarization; 0.42% of 360,000 active; in the data active = inhibition above about 13%, passing the limit was not always enough;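 also: 0% = enzyme with probe and DMSO and 100% = no enzyme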
GLD-1 TGE inh = GLD-1-TGE RNA interaction inhibition (C. elegans). purified GLD-1 + fluorescein TGE RNA, fluorescence polarization. inhibition, % at 5.96 µM. Q17339. 0.44% of 320,000 active. AID 2280;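 active = percent inhibition above a per-plate cutoff, the plate mean of test compounds plus 3 SD, cut at about 30% in these data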;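 also: 0% = DMSO wells with GLD-1 and probe and 100% = wells lacking GLD-1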
Target sequence (Q17339 whole entry, looked up): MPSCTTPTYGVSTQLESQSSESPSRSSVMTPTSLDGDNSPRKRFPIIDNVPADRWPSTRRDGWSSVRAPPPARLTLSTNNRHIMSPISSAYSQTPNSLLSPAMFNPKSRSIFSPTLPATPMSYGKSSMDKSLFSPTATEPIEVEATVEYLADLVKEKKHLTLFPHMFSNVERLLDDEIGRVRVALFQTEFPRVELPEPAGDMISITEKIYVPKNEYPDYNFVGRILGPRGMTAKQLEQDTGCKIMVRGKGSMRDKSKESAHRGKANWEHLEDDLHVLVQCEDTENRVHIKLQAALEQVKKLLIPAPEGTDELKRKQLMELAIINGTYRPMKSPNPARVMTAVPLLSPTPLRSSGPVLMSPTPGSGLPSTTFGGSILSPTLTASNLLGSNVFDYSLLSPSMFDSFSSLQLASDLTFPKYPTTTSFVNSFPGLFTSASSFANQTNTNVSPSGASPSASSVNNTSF
MCL1 BIM primary = disrupts human MCL1 binding to BIM-BH3 peptide; Q07820; GST-MCL1 / FITC-Bim-BH3 fluorescence polarization; inhibition, % at 10.9 µM; 0.68% of 320,000 active; AID 2057;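 active = inhibition above the mean inhibition of all tested compounds plus 3 SD, set per campaign, cut at about 40% in these data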;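 also: 0% = DMSO wells and 100% = unlabeled Bim-BH3 peptide control; higher means more loss of mP so more displacement of Bim peptide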
Bcl-xL primary = Bcl-xL (human) inhibition | Q07817 | inhibition, % at 10.9 µM | 0.7% of 320,000 active | GST-Bcl-xL / FITC-Bim BH3 peptide fluorescence polarization;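 active = inhibition above the mean of all tested compounds plus 3 SD, cutoff set per campaign, cut at about 30% in these data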;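 also: 0% = DMSO wells and 100% = unlabeled Bim-BH3 peptide competitor; inhibitors lower millipolarization by displacing the labeled peptide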
LANA DNA inh = inhibitors of KSHV LANA C-terminal domain DNA binding; MBP-C-LANA/FAM-LBS DNA binding, fluorescence polarization; inhibition, % at 9 µM; 0.078% of 340,000 active; AID 504423;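 active = highest replicate inhibition at or above 60% at 9 µM, even if other replicates fall short; inactive = all replicates below 60% inhibition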;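 also: 0% = neutral control wells and 100% = 4 µM acridine orange control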
BCLXL inh confirm = Bcl-xL (human) inhibition, MCL1 counter-screen confirmation | shares compounds with MCL1 BIM primary | GST-Bcl-xL / FITC-Bim BH3 peptide FP binding | inhibition, % at 10.9 µM | 54% of 1,700 active | AID 2166;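 active = inhibition above a cutoff equal to the mean inhibition of all tested compounds plus 3 SD, cut at about 30% in these data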;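 also: 0% = DMSO wells and 100% = unlabeled Bim BH3 control peptide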
MCL1 inh confirm = MCL1-BIM-BH3 interaction inhibition, confirmation. GST-MCL1 / FITC-Bim-BH3 fluorescence polarization. inhibition, % at 10.9 µM. 61% of 1,700 active. shares compounds with MCL1 BIM primary;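 active = inhibition above the average of all tested compounds plus 3 SD, cut at about 40% in these data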;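 also: 0% = DMSO wells and 100% = unlabeled Bim-BH3 control peptide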
Active calls of the source: *; u = inconclusive; x = no result shown; + = active, no number.

SMILES	Keap1-Nrf2 PPI	eLon inh	GLD-1 TGE inh	MCL1 BIM primary	Bcl-xL primary	LANA DNA inh	BCLXL inh confirm	MCL1 inh confirm
CC(=O)C1(O)CCC2C3CC(C)C4=CC(=O)C=CC4(C)C3(F)C(O)CC21C (stereo unspecified)	-6	-10	x	x	x	-1	x	x
COc1ccccc1N1CCN(Cc2ccc(OC)c(OC)c2OC)CC1	2	-6	3	12	10	-1	x	x
CC(C)c1ccc[n+](-c2nc([O-])sc2C=O)c1	x	7	3	3	8	x	x	x
COc1ccc(Cc2c(C3CCCCC3)nc3c(C)cc(Br)cn23)c(C)c1	x	8	x	x	x	x	x	x
CC(C(=O)Nc1ccc(O)cc1C(=O)O)N1C(=O)/C(=C\c2cccs2)SC1=S (stereo unspecified)	-4	0	-6	58*	28	3	27	39
CC[C@]12c3[nH]c4ccc(OC)cc4c3CCN1C(=O)C(CC(=O)NCCCOC)C[C@@H]2C(=O)N1CCN(C(=O)C2CC2)CC1 (stereo partly specified)	-3	-13	x	x	x	1	x	x
CC[C@]12CCCN3CCc4c(n(c5ccccc45)[C@](O)(C(=O)OC)C1)[C@@H]32	4	-4	2	5	3	-2	x	x
COC(=O)C1CSc2[nH]c(=O)sc2C1c1ccccc1 (stereo unspecified)	u	19	84*	119*	107*	25	88*	109*
COc1ccc(/C=N/NC(=O)COc2cccc3ccccc23)c(C(=O)O)c1OC	-4	3	-5	54*	6	1	10	23
O=C(NCCCN1CCC(Cc2ccccc2)CC1)c1ccc(CS(=O)c2ccccc2Cl)o1 (stereo unspecified)	x	-8	x	x	x	x	x	x
O=C(NC1CCCC1)C1CCN(C(=O)c2ccc(Cl)cc2Cl)CC1	-2	3	-1	2	2	-2	x	x
Cc1cc(C)c2cc3c(ccn3C3OC[C@H](O)[C@H](O)[C@H]3O)cc2n1 (stereo partly specified)	3	14	5	100*	88*	5	72*	86*
CCOC(=O)C1(Cc2cccc(Cl)c2)CCCN(C(=O)c2c(CC)noc2C)C1 (stereo unspecified)	4	0	4	42*	6	0	4	1
CCOc1ccc(N(CC(=O)NCCc2ccccc2)C(=O)CCC(=O)Nc2cc(C)ccn2)cc1	3	10	2	5	-1	0	x	x
N#CC1(C#N)C(c2ccccc2)OC23CCCCCC2C1(C#N)C(=N)O3 (stereo unspecified)	0	9	21	48*	36*	4	78*	101*
CC(C)C1Cc2c(C#N)c(N)sc(=S)c2CO1 (stereo unspecified)	0	1	66*	64*	67*	3	23	17
O=C(O)c1ccc(-c2nn3c(=O)cc(N4CCNCC4)nc3s2)cc1	x	2	x	x	x	x	x	x
Cc1ccc(CSc2ccc(C(=O)N3CCOCC3)cc2[N+](=O)[O-])cc1	-4	2	-7	49*	5	0	8	-1
Cc1cc[n+](-c2[nH]c(=O)sc2/C=N/N=C(\[O-])CCn2c3ccccc3c3ccccc32)cc1	2	9	22	49*	27	2	19	50*
Cc1cc(/C=C\c2ccc3cc(N(C)C)ccc3[n+]2C)c(C)n1-c1ccccc1	-6	-5	139*	132*	54*	-4	41*	101*
Cc1nnc(SCC(=O)c2cc(C)n(C3CC3)c2C)s1	-1	-3	3	5	-2	-1	x	x
COc1ccccc1N1CCN(c2ccc3c(c2)S(=O)(=O)c2cccc(C(=O)NCc4ccc(F)cc4)c2C3=O)CC1	x	-1	x	x	x	x	x	x
Nc1ccc(-c2c3ccc(=O)cc-3oc3cc(O)ccc23)c(C(=O)O)c1	-17	-255	16	78*	86*	171*	77*	76*
CC(=O)N(Cc1c(C#N)c2ccccc2n1C)c1ccccc1	-2	4	-6	-2	-5	0	x	x
Cc1cc2n(n1)C(c1ccc3c(c1)OCO3)Nc1c(C)cccc1-2 (stereo unspecified)	-3	-12	5	4	2	1	x	x
SMILES	Keap1-Nrf2 PPI	eLon inh	GLD-1 TGE inh	MCL1 BIM primary	Bcl-xL primary	LANA DNA inh	BCLXL inh confirm	MCL1 inh confirm
NC1=NC(=O)/C(=C/c2ccc(-c3ccc(S(N)(=O)=O)cc3)o2)S1	-4	-32	5	50*	24	6	41*	39
CCN(CC)c1ccc(/C=C/C(=O)c2ccc(Br)cc2)cc1	-19	-436	76*	61*	58*	2	62*	63*
Oc1ccc(/C=N/n2c(COc3ccccc3)n[nH]c2=S)cc1O	-8	-5	-10	44*	11	4	20	31
Cc1ccccc1NC(=O)C(C)OC(=O)CNS(=O)(=O)c1ccc(C#N)cc1 (stereo unspecified)	x	4	4	-4	-4	x	x	x
CCCCCCn1c(=O)[nH]c2nc3cc(N)ccc3nc2c1=O	x	x	187*	+	187*	x	171*	198*
Cc1cc(=O)oc(C)c1C(=O)Nc1ccc2ncccc2c1	0	-6	-27	97*	100*	10	79*	82*
O=C(NNC1=Nc2cccc3cccc1c23)c1ccc(Br)cc1	-1	-29	14	41*	28	2	57*	81*
CCNc1nc(-c2cc(C)n(Cc3ccco3)c2C)cs1	-3	-5	14	46*	41*	5	14	18
CC(C)C[C@H](NC(=O)C1CC(=O)N(c2ccc3c(c2)OCO3)C1)C(=O)NC1CCCC1 (stereo partly specified)	0	9	38*	56*	56*	9	49*	59*
N#Cc1ccccc1S(=O)(=O)N1CCN(Cc2cc3c(cc2Br)OCCO3)CC1	x	-6	x	x	x	x	x	x
CN1CCC[C@@H]1CCNC(=O)c1cccc2c1C(=O)c1ccc(N3CCCC3)cc1S2(=O)=O	-33	-30	12	x	x	-3	x	x
CN(C/C=C/c1ccccc1[N+](=O)[O-])Cc1ccccc1	-2	0	-5	-4	0	1	x	x
CCCn1c(=O)c2ccccc2n2c(SCc3cc(=O)oc4ccc5ccccc5c34)nnc12	-2	-7	31*	40*	35*	3	18	27
Clc1cccc2sc(N3CCCCC3)nc12	0	0	19	58*	69*	1	2	6
COc1ccc(CNC(=O)CN(Cc2ccc(OC)cc2)C(=O)c2csnn2)cc1	-7	-2	-2	3	8	-1	x	x
CC1(O)C(=O)C=C2C=C(c3ccc(C#N)cc3)OC=C2C1=O (stereo unspecified)	x	x	8	47*	8	x	13	40*
COC1CCN(Cc2c(C(=O)N3CCN(C4CCCCC4)CC3)nc3ccccn23)CC1	-2	8	25	49*	43*	0	16	15
CCn1c(SCC(=O)N2CCOCC2)nc2c([nH]c3ccccc32)c1=O	-4	-4	10	9	3	0	x	x
